The results in this text go back to article PMC8384837, “Expanding the binding specificity for RNA recognition by a PUF domain”.

In this experiment the target is PUM1 PUF domain R4-APA (Homo sapiens, UniProt Q14671 828-1176, N971A;H972P;Q975A). As to the kind of experiment: yeast three-hybrid, YBZ-1, SC-Leu-His + 0.5 mM 3-AT, 4 days. The note with it: tags: N-Gal4 AD-HA kept; label: inside an RPR1-promoter hybrid RNA with tandem MS2 sites; ssRNA. The method, boiled down:
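Pumilio-1 PUF domain libraries, randomized at the three base-contacting residues of each repeat, were co-expressed with matching RNA elements from a centromeric plasmid in strain YBZ-1, which carries a LexA–MS2 coat fusion and a HIS3 reporter. Transformants grew for four days on SC-Leu (input) or on SC-Leu-His + 0.5 mM 3-AT (selection), and the repeat regions were PCR-amplified and Illumina-sequenced. The interaction score is the log change in variant frequency from input to selection. That logarithm is base 2, with a pseudocount of 1 where a variant was absent.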
For the sequence “GGCUAGAACUAGUGGAUCCCCCGGCGCCCGGCGGCUCGAGCCCGGGUAAGUGUAAAUAGUCUGCAUGCCGCCGGGCGCCAUGCCUGCAGGUCGACUCUAGAAAACAUG”, the binding signal was 4.16 log2 enrichment (interaction score). Turning to “GGCUAGAACUAGUGGAUCCCCCGGCGCCCGGCGGCUCGAGCCCGGGUAAGUGUAUAUAGUCUGCAUGCCGCCGGGCGCCAUGCCUGCAGGUCGACUCUAGAAAACAUG”, the binding signal is 2.47 log2 enrichment (interaction score). Regarding “GGCUAGAACUAGUGGAUCCCCCGGCGCCCGGCGGCUCGAGCCCGGGUAAGUGUACAUAGUCUGCAUGCCGCCGGGCGCCAUGCCUGCAGGUCGACUCUAGAAAACAUG”, the binding signal was 1.33 log2 enrichment (interaction score).
